Laboratory results published in PubChem BioAssay AID606 (Columbia University Molecular Screening Center, 2007).
Screen size: about 52,000 compounds; fewer than 10 were called active.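 How the source made its calls: active means IC50 under 40 µM in the dose-response test; inactive means IC50 of 40 µM or more, or never dose-tested.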 The list is a sample of the results.

target: Tyrosine-protein phosphatase non-receptor type 22 (Homo sapiens) (UniProt Q9Y2R2); test: inhibition of human PTPN22 tyrosine phosphatase – biochemical, DiFMUP fluorescence, recombinant catalytic domain, 10 µM, primary screen (AID 606); conditions: recombinant LYP catalytic domain, at 10 µM, stronger effect = higher value
Sequence (Q9Y2R2 whole entry, looked up, the tested form may be a part): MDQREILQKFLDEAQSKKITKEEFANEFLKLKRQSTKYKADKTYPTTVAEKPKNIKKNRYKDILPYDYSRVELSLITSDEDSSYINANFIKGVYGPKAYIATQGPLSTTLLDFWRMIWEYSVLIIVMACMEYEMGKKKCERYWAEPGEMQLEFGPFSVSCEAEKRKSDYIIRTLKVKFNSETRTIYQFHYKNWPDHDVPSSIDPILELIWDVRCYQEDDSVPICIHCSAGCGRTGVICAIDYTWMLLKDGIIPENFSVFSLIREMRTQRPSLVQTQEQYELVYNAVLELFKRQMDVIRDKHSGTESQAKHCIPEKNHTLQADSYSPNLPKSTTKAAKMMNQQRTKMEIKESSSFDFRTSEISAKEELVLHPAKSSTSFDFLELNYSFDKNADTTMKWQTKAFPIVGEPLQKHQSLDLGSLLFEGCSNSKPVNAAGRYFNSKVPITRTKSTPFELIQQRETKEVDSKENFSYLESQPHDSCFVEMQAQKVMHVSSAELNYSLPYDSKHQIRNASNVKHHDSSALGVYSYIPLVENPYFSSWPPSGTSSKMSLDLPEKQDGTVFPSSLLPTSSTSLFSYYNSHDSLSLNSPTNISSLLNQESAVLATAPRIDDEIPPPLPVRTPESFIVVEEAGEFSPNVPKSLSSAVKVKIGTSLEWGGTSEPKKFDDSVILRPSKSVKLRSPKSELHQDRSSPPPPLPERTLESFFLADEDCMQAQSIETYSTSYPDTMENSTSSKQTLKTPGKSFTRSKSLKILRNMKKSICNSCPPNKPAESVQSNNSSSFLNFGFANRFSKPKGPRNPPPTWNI

inhibition, inactive:
COCC(C)n1c(C)cc(C(=O)COC(=O)c2ccc3ncsc3c2)c1C (centres undefined) -12.6%
CCCn1cnc2cc(NCc3ccccn3)ccc21 6.61%
NC(=O)c1ccccc1NC(=O)CCCN1C(=O)CCC1=O 14.4%
CCN(CC)c1ccc(C(=O)OCC(=O)N2CCN(c3ccccc3)CC2)cc1 0.55%
COc1ccc(N(CC(=O)Nc2ccc(OC)c(Cl)c2)S(=O)(=O)c2c(C)noc2C)cc1 6.18%
CCOC(=O)C1CCN(C(=O)COc2ccc(N(C)S(=O)(=O)c3cccs3)cc2)CC1 4.68%
CC1(C)Cc2c(C#N)c(NCCCO)nc(-c3ccccc3)c2CO1 -2.42%
CSc1nc(-c2ccco2)nn1S(=O)(=O)c1ccccc1 -1.38%
CCN(CC)Cc1cc2ccccc2c2c1COC2 0.09%
c1ccc(CCNc2ncnc3c2nnn3Cc2ccccc2)cc1 -4.3%
COc1cccc(OC)c1OCC(O)CN1CCN(c2ccccc2)CC1 (centres undefined) 2.34%
CC#CCCCC(=O)Nc1cc(OC)nc(OC)n1 3%
CN1C(=O)C(C(=O)NC(C)(C)C)C2c3ccccc3OC13CCCCC23 (centres undefined) -15%
CC(C)N(Cc1nc(-c2ccccc2)no1)S(=O)(=O)c1ccccc1 1.55%
COc1cccc(NC(=O)c2ccc(CN3CCOCC3)cc2)c1 8.87%
Cc1nc2nc(-c3cccnc3)nn2c(C)c1Cl 14.4%
CCc1cc(C(=O)Nc2ccccc2)cs1 0.95%
CC(C)n1c(C(O)c2ccc3c(c2)OCO3)nc2ccccc21 (centres undefined) 5.85%
COc1cccc2cc(-c3cn4cccc(C)c4n3)c(=O)oc12 -3.29%
CCCn1c(CN2CCCCC2CC)nc2c1c(=O)n(C)c(=O)n2C (centres undefined) -4.26%
CC(=O)NC(CCS(C)(=O)=O)C(=O)Nc1ccccc1Cl (centres undefined) 1.63%
CS(=O)(=O)N(CC(=O)Nc1ccc2c(c1)OCCO2)c1ccc2c(c1)OCO2 23.4%
COc1ccc(N2CCN(C(=O)C(Cc3ccccc3)n3cccc3)CC2)cc1 (centres undefined) -12.6%
CCN(CC)C(c1ccc(F)cc1)c1nnnn1C1CCCCC1 (centres undefined) 3.34%
NC(=O)NC(=O)COC(=O)CCCc1c[nH]c2ccccc12 1.43%
Cc1noc(NS(=O)(=O)c2ccc(NC(=O)CSc3ncccn3)cc2)c1C 11.6%
COc1ccc(C(CNC(=O)c2cc(C)oc2C)N2CCOCC2)cc1 (centres undefined) 10.4%
CC(C)(C)NC(=O)CN(C(=O)c1ccc(CN2CCOCC2)o1)c1ccc2c(c1)OCCO2 -2.48%
N#CCCN(C(=O)c1ccco1)c1ccccc1 9.22%
Cc1ccc(NC(=O)c2ccc(S(=O)(=O)NCC3CCCO3)cc2)cc1 (centres undefined) 15.7%
O=C(CN1CCN(S(=O)(=O)c2ccc(Br)cc2)CC1)Nc1ccc2c(c1)OCO2 14.6%
O=C(NCC1CCCO1)[C@@H]1CSC2c3ccccc3C(=O)N21 (some centres undefined) -1.83%
O=C(CSc1nnc(-c2ccccn2)n1Cc1ccco1)c1ccc(-c2ccccc2)cc1 -10.3%
O=C(CCc1ccccc1)Nc1nnc(-c2cccs2)o1 -13%
COc1ccc(C(=O)N2CC(=O)N(CCc3ccccc3)C(=O)C2)cc1OC 9.04%
O=C(C1CCN(S(=O)(=O)N2CCOCC2)CC1)N1CCOCC1 2.43%
CC1CN(Cc2nc3c(c(=O)n(C)c(=O)n3C)n2CC(=O)c2ccccc2)CC(C)O1 (centres undefined) -0.17%
COc1ccc(-n2c(=O)[nH]cc(C(=O)N3CCCc4ccccc43)c2=O)cc1 2.14%
O=C(NCc1ccco1)C1CCN(S(=O)(=O)c2cccc3cccnc23)CC1 4.72%
CCCCn1c2c(c(=O)n(C)c1=O)C(c1ccc(OC)cc1)N1CCCCCC1=N2 (centres undefined) -3.4%
Cc1ccc(S(=O)(=O)NCCC(=O)NCc2ccccc2)cc1 7.96%
CC1CCc2sc3nc(NCc4ccco4)n4ncnc4c3c2C1 (centres undefined) 2.11%
C=CCn1c(NCCO)nc2sc3c(c2c1=O)CCC3 11.6%
OCCn1nc2c3ccccc3nc-2n(-c2ccccc2)c1=S 3.81%
O=C(Nc1c(C(=O)N2CCOCC2)cnn1-c1ccccc1)c1ccccc1 1.38%
COc1ccc2c(c1)C1(Nc3ccccc3-c3nc4ccccc4n31)C(=O)N2C (centres undefined) 7.56%
C1CCc2c(nnc3c2-c2nonc2CC3)C1 11.1%
CSc1nc2c(c(=O)n1Cc1ccccc1)SC(C)C2 (centres undefined) 0.73%
Cn1c(SCC(=O)N2CCCCC2)nnc1-c1ccc(S(=O)(=O)N2CCOCC2)cc1 13.4%
CC(C)(C)NC(=O)C(OC(=O)Cn1nnc(-c2ccc(F)cc2)n1)c1ccncc1 (centres undefined) 1.61%
O=C(c1cc2ccccn2n1)N1CCN(c2ccccn2)CC1 7.66%
CN1C(=O)C(O)(CC(=O)c2ccccn2)c2cc(Br)ccc21 (centres undefined) 4.59%
COc1cc2ccccc2cc1C(=O)Nc1ccccc1N1CCN(S(C)(=O)=O)CC1 6.41%
CC(=O)c1c(N2CCN(c3ccccc3)CC2)nc(=S)n(-c2ccccc2)c1C 3.4%
Cn1c(CCNC(=O)c2cccs2)nnc1SCC(=O)N1CCN(c2ccccc2)CC1 6.14%
CCN1C(=O)C(O)(CC(=O)c2cc(C)ccc2C)c2ccccc21 (centres undefined) 11.7%
CCOC(=O)c1cc2n(n1)C(C(F)(F)C(F)(F)F)CC(C)N2 (centres undefined) 15.7%
O=C(C1CCN(c2nnc(-n3cccc3)s2)CC1)N1CCN(c2cccc(C(F)(F)F)c2)CC1 -2.18%
NC(=O)CN(c1ccc(Cl)cc1)S(=O)(=O)c1ccccc1 -12.5%
COc1ccc(N(CC(=O)N2CCc3ccccc3C2)S(=O)(=O)c2c(C)nn(C)c2C)cc1 -0.55%
O=C(NCc1ccccc1)c1ccc(COCC(F)(F)F)o1 11.7%
CCN1C(=Nc2ccc(Cl)cc2)SC/C1=C\C(=O)OC 6.44%
COc1ccc(C2CC(c3cccc(C)c3)n3ncnc3N2)cc1 (centres undefined) 16.6%
CC1CCC(NC(=O)CN2C(=O)C3CCCN3c3ncc(Cl)cc32)CC1 (centres undefined) -36.6%
Cc1cc(N2CCN(C(c3ccccc3)c3ccc(Cl)cc3)CC2)n2ncnc2n1 (centres undefined) 3.46%
O=C(Nc1ccccn1)C1CCN(S(=O)(=O)c2cccs2)CC1 4.65%
COc1ccc(CCNC(=O)CC2Oc3ccc(Cl)cc3NC2=O)cc1OC (centres undefined) -7.5%
CC(=O)Nc1ccc(C(=O)OCCC(C)C)cc1 -3.58%
Cc1nc2ccc(S(=O)(=O)NCC(=O)N(C)Cc3ccco3)cc2s1 4.87%
CNC(=O)c1ccccc1NC(=O)c1cccc(S(=O)(=O)N2CCC(C)CC2)c1 -7.79%
CCc1ccc2c(COn3nnc4ccc(S(=O)(=O)N(C)C)cc43)cc(=O)oc2c1 -1.03%
CCCSCCCNC(=O)CC1Oc2ccccc2NC1=O (centres undefined) 2.3%
Cc1cccc(Nc2ncnc3nc[nH]c23)c1 -1.47%
CCOCCCNCc1ccc(OC)c(OC)c1 6.63%
CCOC(=O)C1CCN(C(=O)CN(c2cccc(OC)c2)S(=O)(=O)c2ccccc2)CC1 -2.95%
COc1ccccc1OCCC(=O)OCCN1C(=O)c2ccccc2C1=O -6.96%
O=C(Cn1cnc2ccccc2c1=O)N1CCN(Cc2ccccc2)CC1 15.4%
CC(C)(C)c1ccc(S(=O)(=O)N2CCCCC2C(=O)NCc2ccccn2)cc1 (centres undefined) 11%
CCOc1ccc(NC(=O)CSc2nnc(-c3ccccn3)n2N)cc1 6.01%
Cc1c(NC(=O)C2CCCN(S(=O)(=O)c3cnc[nH]3)C2)c(=O)n(-c2ccccc2)n1C (centres undefined) 8.93%
COc1ccc2c(C)cc(SCC(=O)N3CCOCC3)nc2c1 8.83%
Cc1cc(=O)[nH]c(SCC(=O)c2ccc(C(C)C)cc2)n1 10.2%
COC(=O)C1=C(C)n2nnnc2NC1c1cc2ccccc2o1 (centres undefined) 12.9%
COc1cccc(NC(=O)CN(c2cccc(F)c2)S(C)(=O)=O)c1 -7.34%
Cc1cc(C)c(S(=O)(=O)N(C)Cc2cnn(C)c2)c(C)c1 7.74%
Cc1ccc(-c2cc(C(=O)NCc3ccccn3)no2)cc1 6.16%
CC1(C)Cc2ccccc2-c2nnc(-c3ccc(O)cc3)n21 5.6%
COc1ccc(C(=O)N2CCN(c3ccc(C)cc3)CC2)cc1OC -3.18%
CCNC(=O)CC1C(=O)N(c2ccccc2)C(=O)N1CCC(C)C (centres undefined) 5.24%
COc1ccccc1-n1c(CNC(=O)c2ccco2)nnc1SCC(=O)Nc1nccs1 3.45%
CCOC(=O)Cn1c(=N)n(Cc2ccccc2)c2ccccc21 -0.97%
Cn1c(CN2CCOCC2)nc2cc(NC(=O)c3ccccc3Cl)ccc21 10.7%
Cc1cc(C)n2nc(C(=O)Nc3ccccc3N3CCOCC3)nc2n1 15.1%
CCCn1c(N)c(C(=O)CN2CCN(S(=O)(=O)c3cccs3)CC2)c(=O)[nH]c1=O -0.47%
CCCN(c1ccc(OCC)cc1)c1ncnc2nc[nH]c12 16.1%
CC1(C)Cc2c(sc(NC(=O)c3ccco3)c2C#N)CO1 4.29%
CC(=O)c1ccc(OCCCC(=O)n2nnc3ccccc32)cc1 14.1%
Cc1cc(C(F)(F)F)nc(SCC(=O)Nc2ccccc2)n1 0.2%
C=CCSc1nc(C)c(CC(=O)OCCCC)c(=O)[nH]1 2.59%
CCOC(=O)c1oc2c(CN3CCCCC3C)c(O)ccc2c(=O)c1-c1ccc(OC)c(OC)c1 (centres undefined) 15.8%
CC(=O)NC(c1ccccc1)c1nc2ccccc2[nH]1 (centres undefined) -1.04%
CCCn1c(NCc2ccco2)nc2ccccc21 11.7%
COc1ccc(CCNc2cc(=O)[nH]c(N)n2)cc1 16.4%
COC(=O)c1ccc(CSc2nc3scc(-c4cccs4)c3c(=O)[nH]2)o1 3.74%
COc1ccc(NC2CCN(C3CC(=O)N(c4ccc(F)c(Cl)c4)C3=O)CC2)cc1 (centres undefined) 4.79%
COc1ccc(CC(=O)N2CCN=C2SC)cc1 7.94%
O=S(=O)(Nc1ccc2c(c1)oc1ccccc12)N1CCCC1 -2.32%
Cc1ccc(S(=O)(=O)/N=C(/Nc2nc(C)cc(C)n2)N2CCOCC2)cc1 2.14%
Cc1nnc(NCc2ccco2)c2ccccc12 5.7%
